Experimental data published in the supplement of paper PMC8728848.
The entries come from a sample that favours the strongest signals as a whole.

Experiments:
Assay in all cases: glycan array binding signal (z-score within array); higher = stronger binding
Details in all cases: glycan notation: IUPAC condensed, linker removed
Fuc(a1-2)Gal(b1-3)GlcNAc = biological target: Fuc(a1-2)Gal(b1-3)GlcNAc
In short: (§1)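 The binding signal is a Z-score computed within each array. Data were drawn from 3228 arrays in the Consortium for Functional Glycomics database, restricted to those with a known protein sequence. Scores were averaged over arrays of the same protein sequence at different concentrations or buffers, and over linkers, and negative values can be taken as non-binding.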

[1] = biological target: Fuc(a1-2)Gal(b1-3)GlcNAc(b1-2)Man(a1-3)[Fuc(a1-2)Gal(b1-3)GlcNAc(b1-2)Man(a1-6)]Man(b1-4)GlcNAc(b1-4)[Fuc(a1-6)]GlcNAc
In short: as §1

[2] = biological target: Fuc(a1-2)Gal(b1-4)GlcNAc(b1-2)Man
In short: as §1

[3] = biological target: Fuc(a1-2)Gal(b1-4)[Fuc(a1-3)]GlcNAc
In short: as §1

[4] = biological target: Fuc(a1-2)[Gal(a1-3)]Gal(b1-4)GlcNAc(b1-2)Man
In short: as §1

[5] = biological target: Fuc(a1-2)[GalNAc(a1-4)]Gal(b1-4)GlcNAc
In short: as §1

[6] = biological target: Gal(a1-3)Gal(b1-4)[Fuc(a1-3)]GlcNAc
In short: as §1

[7] = biological target: Gal(b1-3)GlcNAc(b1-2)[Gal(b1-3)GlcNAc(b1-6)]Man(a1-6)[Gal(b1-3)GlcNAc(b1-2)Man(a1-3)]Man(b1-4)GlcNAc(b1-4)GlcNAc
In short: as §1

[8] = biological target: Gal(b1-3)GlcNAc(b1-3)Gal(b1-4)Glc
In short: as §1

[9] = biological target: Gal(b1-3)GlcNAc(b1-3)GalNAc
In short: as §1

[10] = biological target: Gal(b1-3)GlcNAc(b1-6)GalNAc
In short: as §1

[11] = biological target: Gal(b1-3)[Neu5Ac(b2-6)]GalNAc
In short: as §1

[12] = biological target: Gal(b1-4)GlcNAc(b1-2)Man(a1-3)[Gal(b1-4)GlcNAc(b1-2)Man(a1-6)]Man(b1-4)GlcNAc(b1-4)GlcNAc
In short: as §1

[13] = biological target: Gal(b1-4)GlcNAc(b1-2)Man(a1-3)[Gal(b1-4)GlcNAc(b1-2)Man(a1-6)]Man(b1-4)GlcNAc(b1-4)[Fuc(a1-6)]GlcNAc
In short: as §1

[14] = biological target: Gal(b1-4)GlcNAc(b1-2)Man(a1-3)[GlcNAc(b1-2)Man(a1-6)]Man(b1-4)GlcNAc(b1-4)GlcNAc
In short: as §1

[15] = biological target: Gal(b1-4)GlcNAc(b1-2)Man(a1-3)[GlcNAc(b1-4)][Gal(b1-4)GlcNAc(b1-2)Man(a1-6)]Man(b1-4)GlcNAc(b1-4)GlcNAc
In short: as §1

[16] = biological target: Gal(b1-4)GlcNAc(b1-2)Man(a1-6)[GlcNAc(b1-2)Man(a1-3)]Man(b1-4)GlcNAc(b1-4)GlcNAc
In short: as §1

[17] = biological target: Gal(b1-4)GlcNAc(b1-3)Gal(b1-4)GlcNAc(b1-3)Gal(b1-4)GlcNAc(b1-3)Gal(b1-4)GlcNAc(b1-2)Man(a1-3)[Gal(b1-4)GlcNAc(b1-3)Gal(b1-4)GlcNAc(b1-3)Gal(b1-4)GlcNAc(b1-3)Gal(b1-4)GlcNAc(b1-2)Man(a1-6)]Man(b1-4)GlcNAc(b1-4)GlcNAc
In short: as §1

Gal(b1-6)Gal = biological target: Gal(b1-6)Gal
In short: as §1

[18] = biological target: Gal3S(b1-4)[Fuc(a1-3)]GlcNAc6S
In short: as §1

GalNAc(b1-3)Gal = biological target: GalNAc(b1-3)Gal
In short: as §1

GalNAc3S(b1-4)GlcNAc3S = biological target: GalNAc3S(b1-4)GlcNAc3S
In short: as §1

[19] = biological target: GlcNAc(a1-4)Gal(b1-4)GlcNAc(b1-3)Gal(b1-4)GlcNAc(b1-3)Gal(b1-4)GlcNAc
In short: as §1

[20] = biological target: GlcNAc(b1-2)Man(a1-3)[GlcNAc(b1-2)Man(a1-6)]Man(b1-4)GlcNAc(b1-4)[Fuc(a1-6)]GlcNAc
In short: as §1

B1: PVL (Psathyrella velutina), Q309D1_9AGAR (protein)
chain: MSVVVISQALPVPTRIPGVADLVGFGNGGVYIIRNSLLIQVVKVINNFGYDAGGWRVEKHVRLLADTTGDNQPDVVGFGENGVWISTNNGNNTFVDPPKMVLANFAYAAGGWRVEKHIRFMADLRKTGRADIVGFGDGGIYISRNNGGGQFAPAQLALNNFGYAQGWRLDRHLRFLADVTGDGLLDVVGFGENQVYIARNSGNGTFQPAQAVVNNFCIGAGGWTISAHPRVVADLTGDRKADILGFGVAGVYTSLNNGNGTFGAVNLVLKDFGVNSGWRVEKHVRCVSSLTNKKVGDIIGFGDAGVYVALNNGNGTFGPVKRVIDNFGYNQGWRVDKHPRFVVDLTGDGCADIVGFGENSVWACMNKGDGTFGPIMKLIDDMTVSKGWTLQKTVRYAANLYL
glycan array binding signal (z-score) (Fuc(a1-2)Gal(b1-3)GlcNAc): -0.372 | glycan array binding signal (z-score) [1]: -0.362 | glycan array binding signal (z-score) [2]: -0.366 | glycan array binding signal (z-score) [3]: -0.367 | glycan array binding signal (z-score) [4]: -0.372 | glycan array binding signal (z-score) [5]: -0.335 | glycan array binding signal (z-score) [6]: -0.368 | glycan array binding signal (z-score) [7]: -0.349 | glycan array binding signal (z-score) [8]: -0.359 | glycan array binding signal (z-score) [9]: -0.36 | glycan array binding signal (z-score) [10]: -0.364 | glycan array binding signal (z-score) [11]: -0.366 | glycan array binding signal (z-score) [12]: -0.369 | glycan array binding signal (z-score) [13]: -0.555 | glycan array binding signal (z-score) [14]: 0.543 | glycan array binding signal (z-score) [15]: -0.369 | glycan array binding signal (z-score) [16]: 0.45 | glycan array binding signal (z-score) [17]: 0.956 | glycan array binding signal (z-score) (Gal(b1-6)Gal): -0.37 | glycan array binding signal (z-score) [18]: -0.344 | glycan array binding signal (z-score) (GalNAc(b1-3)Gal): -0.243 | glycan array binding signal (z-score) (GalNAc3S(b1-4)GlcNAc3S): -0.369 | glycan array binding signal (z-score) [19]: 4.19 | glycan array binding signal (z-score) [20]: 0.519
